Source: PubChem BioAssay (NCI)
This is part of a sample that, as a whole, favours compounds with a hit. Of some 79,000 tested, about 15% had one in any assay. Unmarked numbers belong to inactive results. Activity calls are given as the source filed them. Rule as the data show it: active = growth inhibition above about 70%; inactive = the rest.

Experiment: NCI Yeast Anticancer Drug Screen. Data for the bub3 strain (AID 167)
Settings: S. cerevisiae bub3 mutant strain, hits give high values
Procedure: Growth inhibition of yeast strains with defined genetic alterations is measured as a screen for potential anti-cancer activity. Selected strains with alterations in DNA damage repair or cell cycle control were exposed to compounds and growth inhibition was measured relative to vehicle treated controls. The strain used in this assay is bub3

[1] = at 5.0 µM (retest, dose inferred, filed as 0.5)
[2] = at 50.0 µM (retest, dose inferred, filed as 5.0)

| SMILES | growth inhibition [1] | growth inhibition [2] | growth inhibition (at 50.0 µM) |
| --- | --- | --- | --- |
| NC(CCl)=NCC1C2CC3CC(C2)CC1C3 (configuration not stated) | 10% | 98% (active) | 89.2% (active) |
| CCOC(=O)Nc1cc2c(cn1)[nH]c1ccccc12 | 2% | 38% | 3.25% |
| CC(C(O)Cc1ccccc1)N(C)N=Nc1ccc([N+](=O)[O-])cc1 (configuration not stated) | 23% | 92% (active) | 72.7% (active) |
| O=Cc1nc2c3cccnc3ccc2n1Cc1ccccc1 | 0% | 11% | 57.4% |
| Cc1cccc2c1Oc1ccccc1C2N1C(=O)/C(=C/c2cccs2)SC1=S (configuration not stated) | -8% | -4% | 26.4% |
| Cc1c(Cl)ccc(O)c1[N+](=O)[O-] | 5% | 93% (active) | 88.8% (active) |
| N#Cc1ccccc1[N+](=O)[O-] | -3% | 54% | 61.4% |
| O=C1OC2(CCCCC2)OC(=O)C1=Cc1ccc([N+](=O)[O-])s1 | 0% | 99% (active) | 22.6% |
| CC(=O)C1(C(C)=O)C2=C(C(=O)C(Cl)=C(Cl)C2=O)N2C=CC=CC21 (configuration not stated) | 91% (active) | 97% (active) | 98.3% (active) |
| N#Cc1ncc(Cl)cc1[N+](=O)[O-] | 70% (active) | 98% (active) | 99.6% (active) |
| C/C(=C\N1CCN(c2ccc(Cl)cc2)C(C)C1)C(=O)c1ccccc1 (configuration not stated) | -1% | 92% (active) | 24.9% |
| C1=C(c2c(-c3ccccc3)[nH]c3ccccc23)Cc2ccccc21 | -3% | 58% | 71.4% (active) |
| CCNC(=O)NNc1ncnc2c1c(-c1ccc(Cl)cc1)cn2-c1ccc(C)cc1 | 0% | 97% (active) | 40% |
| CN1C/C(=C\c2ccccc2)C(=O)C(c2ccccc2)C1 (configuration not stated) | -7% | 95% (active) | 77.2% (active) |
